Test [1] is described as follows: qHTS assay to identify small molecule agonists of the vitamin D receptor (VDR) signaling pathway - cell viability counter screen (AID 743224). Note: nearly all actives have a fitted effect of over 50% in size. Put shortly:
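Cells: VDR-bla, 2,000/well, settled 4 h. Treatment: compounds in DMSO, 16 h, 37C/5% CO2. Readout: CellTiter-Glo luminescence after 30 min RT.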
(qHTS replaces the single test concentration by a dilution series.)

Test [2] in a line: qHTS assay to identify small molecule antagonists of the vitamin D receptor (VDR) signaling pathway - cell viability counter screen (AID 743225). Note: nearly all actives have a fitted effect of over 50% in size. In outline: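 Compounds were pinned onto VDR-bla HEK 293T cells together with 1-alpha,25-dihydroxyvitamin D3 at 3 nM final. After 16 h at 37C and 5% CO2 plus the reporter readout, cell viability was measured by CellTiter-Glo luminescence (30 min, room temperature).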

A short description of test [3]: qHTS assay to identify small molecule agonists of the NFkB signaling pathway (AID 1159509; active = well fitted curve in the direction sought with a large enough effect in the signal ratio in the repeat runs, not every such curve was filed as active; the % refers to the signal ratio). Put shortly:
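Readout: FRET fluorescence, 405 nm excitation, 460/530 nm emission; beta-lactamase expression disrupts FRET. Cells: ME-180 stably carrying NF-kB-driven bla reporter. Compound exposure 5 hr, 37 C, 5% CO2.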

Test [4] in a line: qHTS assay to identify small molecule agonists of the NFkB signaling pathway - cell viability counter screen (AID 1159515; calls by dose curve; note: nearly all actives have a fitted effect of over 55% in size). In outline: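 Cells are seeded (2,000 NFkB-bla ME-180 per well), rested overnight, and dosed with DMSO-dissolved compounds for 5 hr at 37 C. Viability is then read by CellTiter-Glo luminescence after 30 min at room temperature.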
The nature of test [5]: qHTS assay to identify small molecule agonists of the endoplasmic reticulum stress response signaling pathway - cell viability counter screen (AID 1159517; calls by dose curve; note: nearly all actives have a fitted effect of over 50% in size; note: potency is the fitted concentration of half-maximal effect). Put shortly: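 Steps: seed 1,500 ESRE-bla HeLa cells per well; incubate overnight at 37 C, 5% CO2; add compounds in DMSO for 5 hr; run FRET substrate 2 hr RT; add CellTiter-Glo, wait 30 min, read luminescence.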
A short description of test [6]: qHTS assay to identify small molecule antagonists of the retinoid-related orphan receptor gamma (ROR-gamma) signaling pathway - cell viability counter screen (AID 1159520). Note: nearly all actives have a fitted effect of over 50% in size. Note: potency is the fitted concentration of half-maximal effect. Put shortly:
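Tet-on ROR gamma CHO cells were given compounds for 2 hr, then doxycycline hyclate at 1 uM final, and incubated 16 hr at 37 C. Viability was measured as ATP content by CellTiter-Glo luminescence.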

Test [7] is described as follows: qHTS assay to identify small molecule agonists of the AP-1 signaling pathway - cell viability counter screen (AID 1159525; calls by dose curve; note: nearly all actives have a fitted effect of over 55% in size). Put shortly: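 Same-well cytotoxicity counter screen of the Tox21 10K library in ME-180 cells. The readout is ATP-dependent luminescence after 5 h compound treatment. Data are normalised to DMSO and tetra n-octyl ammonium bromide controls.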

A short description of test [8]: qHTS assay to identify small molecule agonists of the AP-1 signaling pathway (AID 1159526; calls by dose curve).
Test [9] is described as follows: qHTS assay to identify small molecule antagonists of the retinoid acid receptor (RAR) signaling pathway - cell viability counter screen (AID 1159551). Note: nearly all actives have a fitted effect of over 35% in size. Put shortly:
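Cells (C3RL4) are plated, incubated overnight, dosed with compound in DMSO, then given retinol at 1 uM final. After 6 h at 37 C, CellTiter-Glo is added and luminescence read following 30 min at room temperature.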

Test [10] is described as follows: qHTS assay to identify small molecule antagonists of the retinoic acid receptor (RAR) signaling pathway (AID 1159552; note: nearly all actives have a fitted effect of over 50% in size). In outline: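 Test chemicals and DMSO controls were pin-transferred onto C3RL4 cells a day after seeding; retinol (1 uM final) followed at once. Luminescent reporter output was quantified after 6 hr of co-incubation and 30 min with detection reagent.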

A short description of test [11]: qHTS assay to identify small molecule agonists of the retinoic acid receptor (RAR) signaling pathway (AID 1159553). Note: potency is the fitted concentration of half-maximal effect. The settings on record: C3RL4 RARE luciferase reporter, agonist, 6 h; activation: at 73.3 µM (top of the series). Put shortly: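 Seed C3RL4 reporter cells at 1,000 per well and incubate overnight at 37 C. Add compounds in DMSO, incubate 6 hr. Add luciferase reagent, wait 30 min at room temperature, read luminescence.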

The target in test [12] is Nuclear receptor ROR-gamma (Homo sapiens) (UniProt P51449). Description: qHTS assay to identify small molecule antagonists of the retinoid-related orphan receptor gamma (ROR-gamma) signaling pathway (AID 1159521). In outline:
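Test compounds were applied to Tet-on RORγ CHO cells 2 h ahead of doxycycline hyclate (1 uM final). Luciferase reporter activity was quantified by luminescence after 16 h at 37 C and 5% CO2.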

In test [13] the target is Retinoic acid receptor RXR-alpha (Homo sapiens) (UniProt P19793). Description: qHTS assay to identify small molecule agonists of the RXR signaling pathway (AID 1159527; calls by dose curve; note: nearly all actives have a fitted effect of over 35% in size). In outline:
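Using 9-cis retinoic acid as the reference agonist, chemicals were tested in HEK 293T cells […] for 16 hr; substrate loading lasted 2 hr at room temperature.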

Test [14] in a line: qHTS assay to identify small molecule agonists of the RXR signaling pathway - cell viability counter screen (AID 1159529). Note: nearly all actives have a fitted effect of over 50% in size. In outline: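 Compounds dissolved in DMSO were pinned onto HEK 293T cells carrying a beta-lactamase reporter under RXR-alpha control and incubated 16 hr. Cytotoxicity was then quantified by CellTiter-Glo luminescence.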

Results filed as inconclusive are left out. The source made the active and inactive calls. Unless noted, calls come from the whole dose curve; as a rule, active = well fitted curve in the direction sought with a large enough effect in the repeat runs; inconclusive = weak or mixed curves; inactive = no such curve, though single readings can be large; an effect the other way counts as inactive or inconclusive.

Chain of Retinoic acid receptor RXR-alpha (Homo sapiens) (P19793 whole entry, looked up): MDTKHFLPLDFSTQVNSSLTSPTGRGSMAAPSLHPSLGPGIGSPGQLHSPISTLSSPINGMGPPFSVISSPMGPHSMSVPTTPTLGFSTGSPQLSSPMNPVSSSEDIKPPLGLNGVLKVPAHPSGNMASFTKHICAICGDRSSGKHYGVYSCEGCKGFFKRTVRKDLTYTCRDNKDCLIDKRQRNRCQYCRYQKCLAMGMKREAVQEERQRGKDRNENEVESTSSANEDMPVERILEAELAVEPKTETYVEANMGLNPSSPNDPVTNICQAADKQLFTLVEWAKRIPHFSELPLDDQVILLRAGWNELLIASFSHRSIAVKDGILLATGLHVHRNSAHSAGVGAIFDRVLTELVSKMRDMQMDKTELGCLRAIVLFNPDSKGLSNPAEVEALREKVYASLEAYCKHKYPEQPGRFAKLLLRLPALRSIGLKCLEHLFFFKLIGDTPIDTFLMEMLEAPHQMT

As to `Cc1cccc(N(C)C(=S)Oc2ccc3c(c2)CCC3)c1`, the Potency result in test [1], in test [2], in [3], in test [4], in test [5] and in test [6] was “inactive” in each case. In addition, the Potency result in test [7], in test [8], in test [9], in test [10] and in test [11] was “inactive” in each case.
On to `CCOC(=O)OC(C)OC(=O)[C@@H]1N2C(=O)[C@@H](NC(=O)[C@H](N)c3ccccc3)[C@H]2SC1(C)C` (stereo partly specified), for which the Potency entry in test [1], in [2], in test [3], in [4], in [5] and in test [6] was “inactive” throughout. For the same compound, the Potency entry in test [12], in test [7], in test [13], in test [14], in test [9] and in test [10] was “inactive” in each case. Further, the Potency result in test [11] was “inactive”.
In the case of `C[C@@H](O)[C@H]1C(=O)N2C(C(=O)O)=C([C@H]3CCCO3)S[C@H]12`, the Potency entry in test [3], in test [4], in test [5], in test [6], in [12] and in [7] was “inactive” in each case. Also, the Potency result in [13], in test [14], in [9], in test [10] and in [11] was “inactive” throughout.
As for `CCN(CC)CCNC(=O)COc1ccc(OC)cc1`, the Potency result in test [1], in test [2], in test [3], in test [4], in test [5] and in [6] was “inactive” each time. In addition, the Potency entry in [7], in test [8], in test [13], in test [14], in [9] and in test [10] was “inactive” each time. Moreover, the Potency result in [11] is “inactive”.
For the compound `CC(=O)Oc1ccc([N+](=O)[O-])cc1CCl`, the Potency entry in test [1], in [2], in test [3], in [4], in test [5] and in test [12] was “inactive” throughout. The Potency entry in test [7], in [8], in [13], in test [14], in test [9] and in test [10] was “inactive” each time. For the same compound, the Potency in test [11] was 68.6 µM (active).
Consider `CC(CN(C)C)C(C)(O)Cc1ccc(Cl)cc1` (stereo unspecified), for which the Potency result in [1], in test [2], in [3], in [4], in [5] and in [6] was “inactive” in each case. Besides, the Potency result in [7], in test [8], in [13], in test [14], in [9] and in test [10] was “inactive” throughout. The Potency result in test [11] was “inactive”.
Regarding `c1cc(N(CC2CO2)CC2CO2)ccc1Cc1ccc(N(CC2CO2)CC2CO2)cc1` (stereo unspecified), the Potency entry in test [2], in test [3], in [4], in [5], in [7] and in test [14] was “inactive” each time. Further, the Potency entry in test [9] and in test [10] was “inactive” each time. Further, the Potency is 54.5 µM (active) in test [6] and 30.6 µM (active) in test [11].
For the compound `O=C1c2ccccc2C(=O)C1(O)O`, the Potency entry in test [1], in test [2], in [3], in [4], in [7] and in [13] was “inactive” throughout. Moreover, in test [10], the Potency entry is “inactive”. The Potency was 49.2 µM (active) in test [5] and 61.4 µM (active) in test [6].
For the compound `CC(C)=CC(=O)C=C(C)C`, the Potency entry in test [1], in [2], in test [3], in test [4], in test [5] and in [6] was “inactive” in each case. Besides, the Potency entry in test [7], in test [8], in test [13], in [14], in test [9] and in test [10] was “inactive” in each case. The Potency entry in [11] was “inactive”.

Source of the values: PubChem BioAssay (Tox21).
